Here are results for five molecules from PubChem BioAssay.

Active and inactive are the calls of the source.

In assay [1] the test system is Plasmodium falciparum Sir2 (PF13_0152, Sir2A). As to the kind of experiment: Plasmodium falciparum Sir2A binding compounds – biochemical, small-molecule microarray, 635 nm fluorescence, primary screen (AID 1098).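 Note: score merges spot fluorescence intensity with its signal-to-noise ratio.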 The following applies: fluorescence 635 nm, higher = more signal.
Assay [2] can be described thus: probe aDKK1 binding to arrayed compounds – biochemical, biotinylated probe, 635/667 nm fluorescence, primary screen (AID 1099).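 Note: score merges 667nm spot fluorescence with signal to noise across triplicate slides.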 The following applies: small-molecule microarray, higher = more signal.
The nature of assay [3]: probe aCHRDL2 binding to arrayed compounds – biochemical, biotinylated probe, 635/667 nm fluorescence, primary screen (AID 1100). The note with it: small-molecule microarray, higher = more signal.
The nature of assay [4]: change in splice reporter luminescence, either direction, cell-based, HEK293, spliceosome inhibition project, primary screen (AID 1101).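 Note: HEK293 cells carrying a splicing-competent luciferase reporter gene; test concentration not given here.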 The following applies: HEK293 splicing luciferase reporter, 24 h, higher = more signal, called active from +8 up or from −8 down.
Assay [5] deals with Fibroblast growth factor 10 (Homo sapiens) (UniProt O15520). As to the kind of experiment: compounds binding fibroblast growth factor 10 – biochemical, small-molecule microarray, 635 nm fluorescence, primary screen (AID 1102). The note with it: FGF10 binding, fluorescence 635 nm, higher = more signal.
The test system of assay [6] is glycogen synthase kinase-3 (GSK3A per assay name; protocol says GSK3B). As to the kind of experiment: compounds binding glycogen synthase kinase-3 – biochemical, small-molecule microarray, 635 nm fluorescence, GSK3A, primary screen (AID 1103). Note: the record names both GSK3A and GSK3B. The following applies: fluorescence 635 nm, higher = more signal.
Assay [7] concerns the target Epidermal growth factor receptor (Homo sapiens) (UniProt P00533). As to the kind of experiment: compounds binding epidermal growth factor receptor – biochemical, small-molecule microarray, 635 nm fluorescence, primary screen (AID 1104).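 Note: score merges 667 nm emission intensity with spot signal to noise over triplicate slides.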 The following applies: EGFR binding, higher = more signal.
Assay [8] concerns the target Follistatin-related protein 3 (Homo sapiens) (UniProt O95633). As to the kind of experiment: compounds binding follistatin-related protein 3 – biochemical, small-molecule microarray, 635 nm fluorescence, primary screen (AID 1105).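 Note: score merges emission near 667 nm and signal to noise per printed spot across three slides.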 The note with it: FSTL3 binding, higher = more signal.
The target of assay [9] is Dickkopf-related protein 1 (Homo sapiens) (UniProt O94907). As to the kind of experiment: small molecules binding DKK1 protein – biochemical, small-molecule microarray, 635 nm fluorescence scan, primary screen (AID 1106).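 Note: score merges emission near 667 nm with signal to noise over three replicate slides.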 The following applies: higher = more signal.
Assay [10] relates to Inhibin beta A chain (activin A). As to the kind of experiment: small molecules binding activin A – biochemical, small-molecule microarray, 635 nm fluorescence scan, primary screen (AID 1107).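 Note: mouse activin A protein probed at 4.33 µg/mL on printed slides; score merges bound-protein fluorescence near 667 nm with spot signal-to-noise.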 The note with it: INHBA, higher = more signal.
In assay [11] the test system is Human papillomavirus type 1a protein E7 (residues 44-93). As to the kind of experiment: small molecules binding HPV E7 44-93 – biochemical, small-molecule microarray, residues 44-93, 635 nm fluorescence, primary screen (AID 1108).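 Note: E7 fragment applied at 1 µg/mL in TBST for 1 h at 4 C; score combines spot fluorescence with its signal to noise ratio.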 The note with it: fluorescence 635 nm, higher = more signal.
A short description of assay [12]: hepatitis C replication reporter changes, two-sided – Huh7 cells, luciferase reporter, HCV replication inhibitor project, primary screen (AID 1109).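 Note: huh7 hepatoma cells harbouring a luciferase neomycin HCV replicon reporter; luciferase luminescence as measure of HCV replicon replication; test concentration not given here.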 The note with it: Huh7 HCV replicon luciferase reporter, 48 h; higher = more signal.
Assay [13] has as its target Left-right determination factor 2 (Homo sapiens) (UniProt O00292). As to the kind of experiment: small molecules binding LEFTY2 protein – biochemical, small-molecule microarray, 635 nm fluorescence scan, primary screen (AID 1110). The note with it: higher = more signal.
Assay [14] concerns the target Calmodulin-1 (Homo sapiens) (UniProt P0DP23). Kind of assay: small molecules binding calmodulin-1 with EGTA – biochemical, small-molecule microarray, Cy5-labelled CALM1, profiling panel (AID 1111).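 Note: labelled calmodulin applied in Tris saline Tween buffer holding calcium plus EGTA and DTT.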 The note with it: Cy5-CALM1 binding fluorescence, higher = more signal.
For assay [15] the target is unchanged. As to the kind of experiment: small molecules binding Ca-loaded calmodulin-1 – biochemical, small-molecule microarray, Cy5-labelled CALM1, plus calcium, artefact control for SMM control-protein annotation, profiling panel (AID 1112).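 Note: score merges spot fluorescence with signal to noise from triplicate slides.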 The following applies: Cy5-CALM1 binding fluorescence, higher = more signal.
Assay [16] is described as follows: probe aWnt5a binding to arrayed compounds – biochemical, biotinylated probe, 635/667 nm fluorescence, primary screen (AID 1113).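 Note: score merges 667 nm fluorescence intensity with signal-to-noise per printed feature.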 The following applies: small-molecule microarray, higher = more signal.
Assay [17] is described as follows: probe aShh binding to arrayed compounds – biochemical, biotinylated probe, 635/667 nm fluorescence, primary screen (AID 1114).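 Note: probe is biotin-labelled aShh protein from a stem cell growth factor screen; measures binding of labelled protein to compounds printed on the slide; score merges feature fluorescence at 667 nm with signal-to-noise.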 The following applies: small-molecule microarray, higher = more signal.
Assay [18] is described as follows: probe aNog binding to arrayed compounds – biochemical, biotinylated probe, 635/667 nm fluorescence, primary screen (AID 1115).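 Note: probe is biotinylated aNog protein used at 0.15 µg/mL for 1 h at 4 C; z-score combines 667 nm fluorescence of each spot with its signal to noise.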 The note with it: small-molecule microarray, higher = more signal.
Assay [19] deals with Torsin-1A-interacting protein 1 (Homo sapiens) (UniProt Q5JTV8). Kind of assay: compound microarray binding of lysate hLAP1 – cell lysate, small-molecule microarray, COS7 lysate, 635/667 nm fluorescence, primary screen (AID 1116). The following applies: 635 nm fluorescence, higher = more signal.
In assay [20] the target is Alpha-bungarotoxin (Bungarus multicinctus) (UniProt P60615). Kind of assay: compounds binding labelled alpha-BTX control protein – biochemical, small-molecule microarray, Alexa647 label, 635/667 nm fluorescence, artefact control for SMM control protein annotation, profiling panel (AID 1117). The note with it: alpha-BTX-A647 binding fluorescence, higher = more signal.
Sequence of Alpha-bungarotoxin (Bungarus multicinctus) (P60615 whole entry, looked up): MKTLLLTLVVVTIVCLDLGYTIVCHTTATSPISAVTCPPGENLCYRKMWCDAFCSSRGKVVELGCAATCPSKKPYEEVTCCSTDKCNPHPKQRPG

Sequence of Epidermal growth factor receptor (Homo sapiens) (P00533 whole entry, looked up): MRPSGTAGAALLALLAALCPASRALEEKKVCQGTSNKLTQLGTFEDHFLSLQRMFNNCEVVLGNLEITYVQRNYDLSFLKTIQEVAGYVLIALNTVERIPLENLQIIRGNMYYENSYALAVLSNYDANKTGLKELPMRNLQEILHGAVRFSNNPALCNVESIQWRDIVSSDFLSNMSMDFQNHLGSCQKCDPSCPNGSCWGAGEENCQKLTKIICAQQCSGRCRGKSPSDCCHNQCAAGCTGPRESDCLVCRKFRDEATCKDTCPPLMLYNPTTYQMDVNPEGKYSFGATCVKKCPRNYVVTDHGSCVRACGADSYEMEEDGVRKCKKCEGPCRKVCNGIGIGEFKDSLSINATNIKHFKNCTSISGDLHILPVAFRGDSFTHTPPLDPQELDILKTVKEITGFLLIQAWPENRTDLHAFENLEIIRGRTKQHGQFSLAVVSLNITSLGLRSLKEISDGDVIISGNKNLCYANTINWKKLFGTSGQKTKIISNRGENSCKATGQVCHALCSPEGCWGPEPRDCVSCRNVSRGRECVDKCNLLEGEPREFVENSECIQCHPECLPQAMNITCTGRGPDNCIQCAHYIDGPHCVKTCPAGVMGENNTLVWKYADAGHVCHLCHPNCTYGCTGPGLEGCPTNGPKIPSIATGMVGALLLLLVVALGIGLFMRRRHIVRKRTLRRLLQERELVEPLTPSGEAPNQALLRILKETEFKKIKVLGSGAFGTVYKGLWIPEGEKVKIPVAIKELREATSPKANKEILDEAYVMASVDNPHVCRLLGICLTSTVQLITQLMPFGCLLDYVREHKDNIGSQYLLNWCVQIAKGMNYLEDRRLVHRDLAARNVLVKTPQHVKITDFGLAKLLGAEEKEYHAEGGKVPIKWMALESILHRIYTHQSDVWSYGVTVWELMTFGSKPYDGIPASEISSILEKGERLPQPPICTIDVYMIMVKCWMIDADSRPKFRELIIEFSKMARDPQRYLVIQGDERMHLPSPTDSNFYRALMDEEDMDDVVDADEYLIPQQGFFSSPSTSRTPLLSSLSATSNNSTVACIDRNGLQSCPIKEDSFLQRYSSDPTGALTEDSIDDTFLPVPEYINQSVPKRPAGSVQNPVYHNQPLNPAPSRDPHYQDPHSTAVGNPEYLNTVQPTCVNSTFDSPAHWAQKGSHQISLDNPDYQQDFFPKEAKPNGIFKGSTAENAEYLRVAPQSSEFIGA
Sequence of Dickkopf-related protein 1 (Homo sapiens) (O94907 whole entry, looked up): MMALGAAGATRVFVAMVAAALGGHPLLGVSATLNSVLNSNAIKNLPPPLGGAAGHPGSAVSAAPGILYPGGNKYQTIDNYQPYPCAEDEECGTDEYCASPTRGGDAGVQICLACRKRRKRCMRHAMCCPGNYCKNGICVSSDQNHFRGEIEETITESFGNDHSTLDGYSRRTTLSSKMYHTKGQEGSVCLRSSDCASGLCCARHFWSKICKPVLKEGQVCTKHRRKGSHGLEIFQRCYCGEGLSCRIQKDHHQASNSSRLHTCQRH
Sequence of Left-right determination factor 2 (Homo sapiens) (O00292 whole entry, looked up): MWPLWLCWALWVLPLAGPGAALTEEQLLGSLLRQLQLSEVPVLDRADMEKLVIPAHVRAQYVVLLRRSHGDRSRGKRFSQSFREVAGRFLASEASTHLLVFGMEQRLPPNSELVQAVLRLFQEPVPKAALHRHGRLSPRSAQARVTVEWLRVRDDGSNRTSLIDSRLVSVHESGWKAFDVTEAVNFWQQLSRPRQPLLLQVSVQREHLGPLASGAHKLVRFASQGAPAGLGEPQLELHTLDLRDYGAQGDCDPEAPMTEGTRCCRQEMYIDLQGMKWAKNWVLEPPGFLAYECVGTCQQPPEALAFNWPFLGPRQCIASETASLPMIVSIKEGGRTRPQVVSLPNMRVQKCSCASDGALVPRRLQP
Sequence of Fibroblast growth factor 10 (Homo sapiens) (O15520 whole entry, looked up): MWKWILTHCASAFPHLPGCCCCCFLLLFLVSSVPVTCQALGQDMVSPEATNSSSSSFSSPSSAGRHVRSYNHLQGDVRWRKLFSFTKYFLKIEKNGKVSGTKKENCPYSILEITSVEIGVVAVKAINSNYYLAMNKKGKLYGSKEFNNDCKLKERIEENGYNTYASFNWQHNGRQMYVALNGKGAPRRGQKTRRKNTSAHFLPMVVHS
Sequence of Follistatin-related protein 3 (Homo sapiens) (O95633 whole entry, looked up): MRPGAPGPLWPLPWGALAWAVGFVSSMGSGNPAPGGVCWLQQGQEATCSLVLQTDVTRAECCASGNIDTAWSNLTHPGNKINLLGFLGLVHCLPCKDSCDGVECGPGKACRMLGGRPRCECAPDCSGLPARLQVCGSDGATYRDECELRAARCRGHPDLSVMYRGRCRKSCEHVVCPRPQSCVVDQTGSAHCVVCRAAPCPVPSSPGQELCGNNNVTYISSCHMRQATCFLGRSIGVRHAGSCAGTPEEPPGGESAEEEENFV
Sequence of Torsin-1A-interacting protein 1 (Homo sapiens) (Q5JTV8 whole entry, looked up): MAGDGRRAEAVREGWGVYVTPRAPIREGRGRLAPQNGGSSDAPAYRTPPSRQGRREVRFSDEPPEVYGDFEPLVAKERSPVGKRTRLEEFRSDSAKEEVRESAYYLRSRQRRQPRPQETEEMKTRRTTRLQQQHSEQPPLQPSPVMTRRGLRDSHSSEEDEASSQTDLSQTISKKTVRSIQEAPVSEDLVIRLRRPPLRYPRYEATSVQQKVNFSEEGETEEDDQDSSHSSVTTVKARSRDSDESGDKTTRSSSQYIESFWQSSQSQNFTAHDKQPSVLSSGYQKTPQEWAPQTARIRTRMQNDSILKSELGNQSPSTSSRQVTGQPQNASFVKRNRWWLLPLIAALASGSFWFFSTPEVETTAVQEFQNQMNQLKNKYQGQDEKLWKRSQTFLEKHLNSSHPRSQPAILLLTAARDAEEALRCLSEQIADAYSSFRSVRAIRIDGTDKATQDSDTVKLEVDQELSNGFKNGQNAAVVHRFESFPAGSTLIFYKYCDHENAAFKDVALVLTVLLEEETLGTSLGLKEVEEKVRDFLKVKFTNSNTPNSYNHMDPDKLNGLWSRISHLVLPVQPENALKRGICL

With `COC(=O)[C@@]1(Cc2ccc(OC)cc2)[C@H]2c3cc(C(=O)N4CCCC4)n(Cc4ccccn4)c3C[C@H]2CN1C(=O)c1ccccc1`, the composite z-score in [1] was 0.987; in assay [2] it was 1.33; in assay [3], 1.3; in [5] it was 0.928; in assay [6], 1.2; in assay [7] it was -0.0442. Besides, the composite z-score in assay [8] was 0.182; in assay [9], -0.899; in assay [10] it was 0.673; in [11], 1.48; in assay [13], -0.662; in [14], 1.42. For the same molecule, the composite z-score in assay [15] was 0.816; in assay [16] it was 0.202; in [17] it was -0.0069; in assay [18], 2.04; in assay [19], 1.07; in [20], 0.65. Besides, the z-score is -3.17 (inactive) in assay [4] and -1.52 in assay [12].
As to `CCOC(=O)[C@H]1C[C@H]2O[C@@]23C[C@H]1C(=O)N1CCCC1[C@@H]3O[Si](C)(C)C(C)(C)C` (stereo not given in full), the composite z-score in assay [1] was -0.169; in [2] it was -0.199; in assay [3], -0.528; in assay [5] it was 0.476; in assay [6], -0.445; in [7], -0.694. Further, the composite z-score in [8] is -0.198; in [9], 0.0691; in assay [10], 0.198; in assay [11], -0.917; in assay [13], -0.0688; in assay [14], -0.821. The composite z-score is -0.392 in assay [15]; -0.184 in assay [16]; -0.138 in assay [17]; -0.202 in [18]; -0.132 in [19]; -0.789 in assay [20]. Also, the figures for the z-score in [4] and in assay [12] were 0.376 (inactive) and -0.633, respectively.
`COCCOC(=O)N1C(=O)[C@@]2(c3cc(C#CCNC(N)=O)ccc31)[C@H](c1ccc(O)cc1)N1[C@H](c3ccccc3)[C@H](c3ccccc3)OC(=O)[C@H]1[C@@H]2C(=O)NC[C@H](O)c1ccccc1`: the composite z-score in assay [1] was 0.193; in assay [2], 0.614; in assay [3] it was 0.689; in [5] it was 1.05; in assay [6] it was 0.727; in assay [7], 0.222. The composite z-score in [8] was determined as 1.34; in assay [9], 1.52; in assay [10], 0.342; in assay [11], 0.83; in assay [13], 0.952; in assay [14] it was 0.288. For the same molecule, the composite z-score was 0.0058 in assay [15]; 0.0026 in assay [16]; -0.119 in assay [17]; -0.287 in [18]; 1.1 in assay [19]; 0.834 in assay [20]. The z-score was 0.716 (inactive) in assay [4] and -0.703 in [12].
As for `COc1ccc(C(O)C2C=CC3C(=O)NC(=O)C3N2Nc2ccccn2)cc1OCc1ccccc1` (stereo not given), the composite z-score in assay [1] is 0.524; in assay [2] it was 0.0679; in [3] it was 0.668; in assay [5], -0.0457; in assay [6], 0.13; in [7] it was 0.208. Also, the composite z-score was 0.187 in assay [8]; -0.236 in [9]; 0.557 in assay [10]; -0.156 in assay [11]; -0.0932 in [13]; 0.916 in assay [14]. Besides, the composite z-score is 0.0805 in assay [15]; -0.15 in assay [16]; -0.0886 in assay [17]; 0.185 in [18]; 0.474 in assay [19]; 0.251 in assay [20]. Moreover, the z-score in assay [4] is 1.04 (inactive); in assay [12], -0.129.
With `Cc1ccc(F)cc1S(=O)(=O)N[C@@H]1CCN(Cc2ccc(-c3ccccc3)cc2)C1`, the composite z-score in [1] is 0.293; in [2], -0.188; in assay [3], -0.318; in assay [5], 0.927; in assay [6], 0.205; in [7] it was 0.156. Moreover, the composite z-score in assay [8] was 0.239; in assay [9] it was 0.138; in [10], 0.42; in assay [11], 0.504; in assay [13], 0.473; in assay [14], -0.452. Also, the composite z-score in [15] is -0.578; in [16], -0.129; in assay [17] it was -0.0011; in assay [18], -0.316; in assay [19], 0.668; in [20] it was 0.116. The z-score in assay [4] is 1.18 (inactive); in assay [12], -4.36.
